# Reference: PubChem BioAssay (NCATS)
# Unmarked numbers belong to inactive results. The call rests on the fitted dose curve; in most records, active means well fitted cell-killing curve with a large enough effect; inconclusive means small, poorly fitted or top-dose-only effect; inactive means flat fitted curve, though single readings scatter.
# Assay: MultiTox-Fluor Cytotoxicity Assay - LYMP1-003 - Live Cells (AID 962);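 further: cells exposed to compound for 16 hours at 37 °C; 0% = DMSO only and full loss = 92 µM tetraoctylammonium bromide; cytotoxic hits lower the live-cell protease signal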
# Settings: LYMP1-003 lymphoblastoid cells, MultiTox-Fluor live-cell protease fluorescence; series mostly up to 92.2 µM; activity change, negative = fewer live cells: at the top concentration
# Outline: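 LYMP1-003 lymphoblastoid cells, 2500/well in complete medium, treated 16 h at 37 C; live-cell protease cleavage of GF-AFC read by fluorescence (Ex/Em 405/510) after 60 min reagent; AC50 from Hill fits of concentration-response.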
row,SMILES,"activity change, negative = fewer live cells [%]"
1,Nc1nc(CC(=O)O)cs1,-5.59
2,CC(=O)CC(C)C,-7.14
3,CCCCC(CC)CO (stereo not drawn),0.522
4,CCCCC(=O)N(C)C,1.14
5,O=CNc1ccccc1,-4.35
6,Clc1ccc(Cl)c(Cl)c1Cl,-2.35
7,C=CCCCCCCC=C,-4.13
8,CCCCCCC=O,-2.72
9,CCCCC(CC)COCC1CO1 (stereo not drawn),-4.18
10,C=CCOC(=O)COCCC(C)C,-4.02
11,C=C(C)C(N)=O,-1.02
12,CCN(Cc1ccccc1)c1ccccc1,-2.49
13,O=C(O)c1cccc(Cl)c1Cl,-1.36
14,CC(=O)c1cccc([N+](=O)[O-])c1,-0.468
15,O=C(O)CNC(=O)c1ccc([N+](=O)[O-])cc1,-2.37
16,Nc1c(Cl)cc(Cl)cc1Cl,-3.82
17,C=CCCCC,-0.173

row,SMILES,"activity change, negative = fewer live cells [%]"
1,NC(=O)c1cccc([N+](=O)[O-])c1,-1.31
2,C=C(C)OC(C)=O,-0.0999
3,CC(C)Cc1nccs1,-5.32
4,CCOCCOCC,-6.16
5,CCC1CO1 (stereo not drawn),-2.44
6,NC(=O)CCCCC(N)=O,-3.45
7,CCOC(C)(C)C,-7.63
8,CC(N)CN (stereo not drawn),-2.71
9,Cc1ccc(C(C)(C)C)cc1,-7.12
10,Cc1ccc(C#N)cc1,-3.86
11,Cc1ccc(C)cc1,-4.69
12,CN(C)CCCCl,-6.42
13,CC(=O)c1nccs1,-2.95
14,CCCCC(C=O)CC (stereo not drawn),-7.55
15,CCCCCCCCC,-4.83
16,C=CCCCCCC,-2.67
17,Cc1ccc(C)c([N+](=O)[O-])c1,-0.581

# Assay: Cell Viability - LYMP1-003 - Assay at 24 hr (AID 963);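 further: plate controls were DMSO only for no effect and tetraoctylammonium bromide positive control for full effect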
# Settings: LYMP1-003 lymphoblastoid cell viability; series mostly up to 92.2 µM; viability change, negative = cytotoxic: at the top concentration
# Outline: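 Human lymphoblastoid LYMP1-003 cells, 2500/well, treated 24 h at 37 C in complete medium. Viability read as intracellular ATP by CellTiter-Glo luminescence after 30 min at room temperature; AC50 from Hill-equation fits of qHTS concentration-response.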
row,SMILES,"viability change, negative = cytotoxic [%]"
1,Nc1nc(CC(=O)O)cs1,-5.33
2,CC(=O)CC(C)C,1.24
3,CCCCC(CC)CO (stereo not drawn),-1.56
4,CCCCC(=O)N(C)C,0.161
5,O=CNc1ccccc1,0.594
6,Clc1ccc(Cl)c(Cl)c1Cl,-1.25
7,C=CCCCCCCC=C,-2.41
8,CCCCCCC=O,-2.66
9,CCCCC(CC)COCC1CO1 (stereo not drawn),0.277
10,Cc1cc(C)cc(N)c1,-2.61
11,C=CCOC(=O)COCCC(C)C,0.0828
12,O=C(O)CNC(=O)c1ccc(CO)o1,3.6
13,C=C(C)C(N)=O,3.42
14,CCN(Cc1ccccc1)c1ccccc1,4.01
15,O=C(O)c1cccc(Cl)c1Cl,-2.67
16,CC(=O)c1cccc([N+](=O)[O-])c1,-1.23
17,O=C(O)CNC(=O)c1ccc([N+](=O)[O-])cc1,-0.764
18,Nc1c(Cl)cc(Cl)cc1Cl,3.32
19,C=CCCCC,-3.04
20,NC(=O)c1cccc([N+](=O)[O-])c1,-0.247

row,SMILES,"viability change, negative = cytotoxic [%]"
1,C=C(C)OC(C)=O,2.15
2,CC(C)Cc1nccs1,0.332
3,CC(C)c1ccccc1,-0.357
4,CCOCCOCC,-2.04
5,CCC1CO1 (stereo not drawn),-4.32
6,NC(=O)CCCCC(N)=O,-2.45
7,CCOC(C)(C)C,-1.68
8,CC(N)CN (stereo not drawn),-2.14
9,Cc1ccc(C(C)(C)C)cc1,3.96
10,Cc1ccc(C#N)cc1,-3.61
11,Cc1ccc(C)cc1,-3.37
12,CN(C)CCCCl,-2.93
13,CC(=O)c1nccs1,2.16
14,CCc1ccccc1,-0.691
15,CCCCC(C=O)CC (stereo not drawn),0.33
16,CC(C)=C1CCC(C)CC1=O (stereo not drawn),-5.21
17,CCCCCCCCC,-1.89
18,C=CCCCCCC,1.96
19,Cc1ccc(C)c([N+](=O)[O-])c1,-3.22
